# In PubChem BioAssay (NCI):
# About 83,000 compounds went through this panel and 20% of them were active in at least one assay; those are over-represented in the sample as a whole.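 Interpretation: 100, growth as untreated; towards 0, rising growth inhibition; 0, no net growth; 0 to -100, cell death. Compounds scoring below 10 were considered active.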 A number with no mark means an inactive call. Calls of active or inactive are those of the source.
# Legend:
# Assay in all cases: NCI-60 one-dose screen, 48 h (100 = growth as untreated, 0 = no growth, -100 = all killed)
# Conditions in all cases: 10 µM unless noted
# DU-145 prostate = tested on: DU-145 prostate
# K-562 leukemia = tested on: K-562 leukemia
# MALME-3M melanoma = tested on: MALME-3M melanoma
# MDA-MB-231 breast = tested on: MDA-MB-231 breast
# RXF 393 renal = tested on: RXF 393 renal
# SF-268 CNS = tested on: SF-268 CNS
# SF-295 CNS = tested on: SF-295 CNS
# SF-539 CNS = tested on: SF-539 CNS
# UACC-257 melanoma = tested on: UACC-257 melanoma
# M14 melanoma = tested on: M14 melanoma
# HCT-15 colon = tested on: HCT-15 colon
# HT29 colon = tested on: HT29 colon
# SNB-75 CNS = tested on: SNB-75 CNS
# SNB-19 CNS = tested on: SNB-19 CNS
# U251 CNS = tested on: U251 CNS
# PC-3 prostate = tested on: PC-3 prostate
# SK-MEL-5 melanoma = tested on: SK-MEL-5 melanoma
# UACC-62 melanoma = tested on: UACC-62 melanoma
# LOX IMVI melanoma = tested on: LOX IMVI melanoma
# SK-MEL-28 melanoma = tested on: SK-MEL-28 melanoma
SMILES,growth (DU-145 prostate),growth (K-562 leukemia),growth (MALME-3M melanoma),growth (MDA-MB-231 breast),growth (RXF 393 renal),growth (SF-268 CNS),growth (SF-295 CNS),growth (SF-539 CNS),growth (UACC-257 melanoma),growth (M14 melanoma),growth (HCT-15 colon),growth (HT29 colon),growth (SNB-75 CNS),growth (SNB-19 CNS),growth (U251 CNS),growth (PC-3 prostate),growth (SK-MEL-5 melanoma),growth (UACC-62 melanoma),growth (LOX IMVI melanoma),growth (SK-MEL-28 melanoma)
Cc1ccc2[nH]c(=O)c3c(c2c1)OC(N)=C(C#N)C31c2cc(Br)ccc2-c2ccc(Br)cc21,29.1%,60.7%,54.9%,39.1%,65.8%,78%,70.1%,85.5%,76.8%,55.1%,45.4%,39.7%,70%,62.5%,72.6%,48.3%,56%,49.5%,63%,66.8%
N#Cc1c(N)nc2c(C#N)c(NC(=O)c3ccccc3)nn2c1-c1ccccc1,102%,73.1%,102%,84.3%,83.5%,86.2%,90%,94.2%,105%,87.3%,81.2%,99%,83%,89.6%,106%,75.7%,78.4%,91.2%,86.3%,103%
Oc1ccc(CN2CCC(N3CCOCC3)CC2)c2cccnc12,29.3%,12.9%,-0.979% (active),31%,13.1%,32.3%,5.68% (active),13.6%,7.47% (active),24.2%,17.7%,103%,32%,17.6%,16.9%,15.3%,-45.8% (active),12.9%,15.2%,39.5%
COC1=C(OC)C(=O)C(OC)=C(OC)C1=O,101%,87.2%,101%,46.3%,95%,94.4%,97.7%,114%,107%,105%,108%,104%,106%,99%,105%,95.5%,105%,102%,90.7%,105%
COc1ccccc1CNCCCN1C(=O)c2ccc3c4c(ccc(c24)C1=O)C(=O)N(CCCNCCCCN)C3=O,-71.1% (active),3.21% (active),-80.7% (active),9.4% (active),-80.9% (active),0.101% (active),0.192% (active),-75.3% (active),-71.8% (active),-80.2% (active),12.7%,-23.9% (active),-95.3% (active),-57.8% (active),-67.4% (active),-11.8% (active),-98.3% (active),-60.1% (active),-16.3% (active),-94.1% (active)
COc1ccc2[nH]c(O)c(C(=Nc3ccc(N(C)C(=O)CN4CCN(C)CC4)cc3)c3ccccc3)c2c1,27.7%,5.35% (active),43.5%,28.4%,-25.1% (active),30.7%,48.3%,-38.9% (active),65.9%,29.3%,24.7%,18%,-5.94% (active),57.5%,45.1%,56.6%,67.3%,75.3%,9.09% (active),42.4%
Cc1cc(C(=O)c2ccccc2)c(C)c2c1[nH]c1ccc(Cl)cc12,1.86% (active),11.9%,33.7%,30.6%,18.9%,22.8%,6.92% (active),-14.9% (active),66.1%,19.6%,7.78% (active),5.31% (active),-10.1% (active),52.3%,20.8%,23.8%,2.39% (active),54.9%,10.2%,59.1%
COc1cccc(-c2nn(-c3ccccc3)cc2-c2ccnc(NCCCNC(=O)Nc3ccc(Cl)c(Cl)c3)c2)c1,22.1%,-13.6% (active),-27.1% (active),-37.2% (active),9.74% (active),13.9%,-4.97% (active),1.74% (active),-29.6% (active),-52% (active),6.61% (active),-36.4% (active),25.4%,27.7%,-15.5% (active),6.51% (active),-26.4% (active),-29.7% (active),-92.1% (active),-29.2% (active)
NC[C@H](O)c1ccc(O)c(O)c1,106%,106%,111%,78.8%,117%,112%,123%,92%,109%,95.9%,104%,102%,120%,112%,106%,99.7%,104%,102%,94.2%,116%
O=c1ssc(Cl)c1-c1ccccc1,113%,102%,100%,97%,86.7%,134%,102%,90.7%,91.3%,96.7%,101%,103%,90.5%,111%,104%,79.5%,97.1%,95.4%,92.5%,100%
CN(C)CC1C(=O)O[C@H]2[C@H]1CC/C(COC(=O)c1cc3ccccc3[nH]1)=C\CC[C@@]1(C)O[C@@H]21 (stereo not given in full),-17.7% (active),-11.4% (active),-44.2% (active),-41.2% (active),-72.2% (active),-59.7% (active),32.4%,-37.7% (active),-86% (active),-62.3% (active),-57.9% (active),-75.7% (active),-59.6% (active),49.5%,-60.9% (active),-23.7% (active),-98.6% (active),-52% (active),-92.7% (active),-59.1% (active)
COc1cc2c(cc1-c1c(C)noc1C)ncc1nc(C3CCC(F)(F)CC3)n(C3CCC(OC(F)F)CC3)c12 (stereo not given),73.3%,41.5%,48.2%,37.8%,75.5%,72.7%,68.1%,61.8%,38.8%,55.1%,36.1%,31.6%,15.1%,67.2%,77.7%,41.8%,43.7%,32%,35.2%,66.6%
Cc1ccc2nc3ccccc3c(NCc3ccccc3)c2c1,35.8%,10.9%,55.2%,35.8%,1.32% (active),69%,28.1%,23.2%,56.6%,45.6%,18%,11.6%,65%,31.8%,37%,29.7%,58.8%,56.4%,9.08% (active),78%
COc1ccc(-c2[nH]c(=S)n(C(CC3(C)NCC(=O)N3n3c(-c4ccccc4)cc(C)nc3=S)c3ccc(OC)cc3)c(=O)c2Br)cc1 (stereo not given),66.6%,14.8%,90.2%,79.9%,65.5%,75.6%,61.9%,58.4%,88.9%,70.9%,39.9%,40.6%,3.88% (active),55.6%,55.8%,66%,79.5%,50.6%,41.3%,83.6%
COc1cc(OC)cc(C2CC(=O)Nc3c2c(C)nn3-c2nc3ccccc3[nH]2)c1 (stereo not given),53.3%,9.41% (active),38.3%,16.5%,-0.824% (active),29.3%,-62.9% (active),18.4%,23.9%,11.8%,37.2%,23.5%,-3.14% (active),21.9%,16.8%,26.4%,-62% (active),-19.2% (active),1.34% (active),38.1%
